# Assay results published in the supplement of paper PMC4466140.
# How the values were obtained:
# Assay in all cases: SPOT peptide array binding signal intensity (averaged, normalized) (arbitrary units (background-subtracted, floor 0; scale differs between SH3 domains)); higher = stronger binding of the SH3 domain to the peptide
# AgAbp1 = target: AgAbp1
# Method in brief: (§1)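 Four yeast species supplied the SH3 domains, which were expressed as GST fusions in E. coli BL21(DE3) and purified on glutathione Sepharose. Incubation with cellulose membranes carrying synthetic 15-mer peptides, cysteines exchanged for serines, ran overnight at 4°C at 10 μg/ml in TBS-based blocking buffer. Binding signal is reported as normalized, background-subtracted spot intensity averaged over replicates, in arbitrary units not shared between domains.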
# AgBbc1 = target: AgBbc1
# Method in brief: as §1
# AgBem1-D1 = target: AgBem1-D1
# Method in brief: as §1
# AgBzz1-D1 = target: AgBzz1-D1
# Method in brief: as §1
# AgBzz1-D2 = target: AgBzz1-D2
# Method in brief: as §1
# AgCyk3 = target: AgCyk3
# Method in brief: as §1
# AgFus1 = target: AgFus1
# Method in brief: as §1
# AgHof1 = target: AgHof1
# Method in brief: as §1
# AgHse1 = target: AgHse1
# Method in brief: as §1
# AgLsb1 = target: AgLsb1
# Method in brief: as §1
# AgLsb4 = target: AgLsb4
# Method in brief: as §1
# AgMyo5 = target: AgMyo5
# Method in brief: as §1
# AgNbp2 = target: AgNbp2
# Method in brief: as §1
# AgRvs167 = target: AgRvs167
# Method in brief: as §1
# AgSho1 = target: AgSho1
# Method in brief: as §1
# AgSla1-D1-D2 = target: AgSla1-D1-D2
# Method in brief: as §1
# AgSla1-D3 = target: AgSla1-D3
# Method in brief: as §1
# CaAbp1-D1 = target: CaAbp1-D1
# Method in brief: as §1
# CaAbp1-D2 = target: CaAbp1-D2
# Method in brief: as §1
# CaBbc1 = target: CaBbc1
# Method in brief: as §1
# CaBem1-D1 = target: CaBem1-D1
# Method in brief: as §1
# CaBzz1-D1 = target: CaBzz1-D1
# Method in brief: as §1
# CaBzz1-D2 = target: CaBzz1-D2
# Method in brief: as §1
# CaCyk3 = target: CaCyk3
# Method in brief: as §1
# CaFus1 = target: CaFus1
# Method in brief: as §1
# CaHof1 = target: CaHof1
# Method in brief: as §1
# CaHse1 = target: CaHse1
# Method in brief: as §1
# CaLsb1 = target: CaLsb1
# Method in brief: as §1
# CaLsb4 = target: CaLsb4
# Method in brief: as §1
# CaMyo5 = target: CaMyo5
# Method in brief: as §1
# CaNbp2 = target: CaNbp2
# Method in brief: as §1
# CaRvs167 = target: CaRvs167
# Method in brief: as §1
# CaRvs167-3 = target: CaRvs167-3
# Method in brief: as §1
# CaSho1 = target: CaSho1
# Method in brief: as §1
# CaSla1-D1-D2 = target: CaSla1-D1-D2
# Method in brief: as §1
# CaSla1-D3 = target: CaSla1-D3
# Method in brief: as §1
# ScAbp1 = target: ScAbp1
# Method in brief: as §1
# ScBbc1 = target: ScBbc1
# Method in brief: as §1
# ScBem1-D1 = target: ScBem1-D1
# Method in brief: as §1
# ScBzz1-D1 = target: ScBzz1-D1
# Method in brief: as §1
# ScBzz1-D2 = target: ScBzz1-D2
# Method in brief: as §1
# ScCyk3 = target: ScCyk3
# Method in brief: as §1
# ScFus1 = target: ScFus1
# Method in brief: as §1
# ScHof1 = target: ScHof1
# Method in brief: as §1
# ScHse1 = target: ScHse1
# Method in brief: as §1
# ScLsb1 = target: ScLsb1
# Method in brief: as §1
# ScLsb2 = target: ScLsb2
# Method in brief: as §1
# ScLsb3 = target: ScLsb3
# Method in brief: as §1
# ScLsb4 = target: ScLsb4
# Method in brief: as §1
# ScMyo3 = target: ScMyo3
# Method in brief: as §1
# ScMyo5 = target: ScMyo5
# Method in brief: as §1
# ScNbp2 = target: ScNbp2
# Method in brief: as §1
# ScPex13 = target: ScPex13
# Method in brief: as §1
# ScRvs167 = target: ScRvs167
# Method in brief: as §1
# ScSho1 = target: ScSho1
# Method in brief: as §1
# ScSla1-D1-D2 = target: ScSla1-D1-D2
# Method in brief: as §1
# ScSla1-D3 = target: ScSla1-D3
# Method in brief: as §1
# SpAbp1-D1 = target: SpAbp1-D1
# Method in brief: as §1
# SpBbc1 = target: SpBbc1
# Method in brief: as §1
# SpBzz1-D1 = target: SpBzz1-D1
# Method in brief: as §1
# SpBzz1-D2 = target: SpBzz1-D2
# Method in brief: as §1
# SpCyk3 = target: SpCyk3
# Method in brief: as §1
# SpHof1 = target: SpHof1
# Method in brief: as §1
# SpHof1-2 = target: SpHof1-2
# Method in brief: as §1
# SpHof1-3 = target: SpHof1-3
# Method in brief: as §1
# SpHse1 = target: SpHse1
# Method in brief: as §1
# SpLsb1 = target: SpLsb1
# Method in brief: as §1
# SpLsb4 = target: SpLsb4
# Method in brief: as §1
# SpMyo1 = target: SpMyo1
# Method in brief: as §1
# SpNbp2 = target: SpNbp2
# Method in brief: as §1
# SpPex13 = target: SpPex13
# Method in brief: as §1
# SpRvs167 = target: SpRvs167
# Method in brief: as §1
# SpSla1-D1-D2 = target: SpSla1-D1-D2
# Method in brief: as §1
# SpSla1-D3 = target: SpSla1-D3
# Method in brief: as §1
binder,measurement,setting,value
TKFRISLGLPVGAIM,SPOT peptide array binding signal intensity,AgAbp1,4
same,SPOT peptide array binding signal intensity,AgBbc1,108
same,SPOT peptide array binding signal intensity,AgBem1-D1,429
same,SPOT peptide array binding signal intensity,AgBzz1-D1,100
same,SPOT peptide array binding signal intensity,AgBzz1-D2,109
same,SPOT peptide array binding signal intensity,AgCyk3,66
same,SPOT peptide array binding signal intensity,AgFus1,1490
same,SPOT peptide array binding signal intensity,AgHof1,91.5
same,SPOT peptide array binding signal intensity,AgHse1,911
same,SPOT peptide array binding signal intensity,AgLsb1,28
same,SPOT peptide array binding signal intensity,AgLsb4,513
same,SPOT peptide array binding signal intensity,AgMyo5,3.75
same,SPOT peptide array binding signal intensity,AgNbp2,422
same,SPOT peptide array binding signal intensity,AgRvs167,21.3
same,SPOT peptide array binding signal intensity,AgSho1,548
same,SPOT peptide array binding signal intensity,AgSla1-D1-D2,176
same,SPOT peptide array binding signal intensity,AgSla1-D3,12
same,SPOT peptide array binding signal intensity,CaAbp1-D1,112
same,SPOT peptide array binding signal intensity,CaAbp1-D2,134
same,SPOT peptide array binding signal intensity,CaBbc1,225
same,SPOT peptide array binding signal intensity,CaBem1-D1,199
same,SPOT peptide array binding signal intensity,CaBzz1-D1,592
same,SPOT peptide array binding signal intensity,CaBzz1-D2,334
same,SPOT peptide array binding signal intensity,CaCyk3,162
same,SPOT peptide array binding signal intensity,CaFus1,4760
same,SPOT peptide array binding signal intensity,CaHof1,1.25
same,SPOT peptide array binding signal intensity,CaHse1,193
same,SPOT peptide array binding signal intensity,CaLsb1,31
same,SPOT peptide array binding signal intensity,CaLsb4,280
same,SPOT peptide array binding signal intensity,CaMyo5,69.2
same,SPOT peptide array binding signal intensity,CaNbp2,498
same,SPOT peptide array binding signal intensity,CaRvs167,245
same,SPOT peptide array binding signal intensity,CaRvs167-3,2240
same,SPOT peptide array binding signal intensity,CaSho1,1360
same,SPOT peptide array binding signal intensity,CaSla1-D1-D2,126
same,SPOT peptide array binding signal intensity,CaSla1-D3,602
same,SPOT peptide array binding signal intensity,ScAbp1,13
same,SPOT peptide array binding signal intensity,ScBbc1,17
same,SPOT peptide array binding signal intensity,ScBem1-D1,66
same,SPOT peptide array binding signal intensity,ScBzz1-D1,95
same,SPOT peptide array binding signal intensity,ScBzz1-D2,392
same,SPOT peptide array binding signal intensity,ScCyk3,292
same,SPOT peptide array binding signal intensity,ScFus1,2830
same,SPOT peptide array binding signal intensity,ScHof1,2.5
same,SPOT peptide array binding signal intensity,ScHse1,1460
same,SPOT peptide array binding signal intensity,ScLsb1,19.8
same,SPOT peptide array binding signal intensity,ScLsb2,30
same,SPOT peptide array binding signal intensity,ScLsb3,329
same,SPOT peptide array binding signal intensity,ScLsb4,72
same,SPOT peptide array binding signal intensity,ScMyo3,4
same,SPOT peptide array binding signal intensity,ScMyo5,12
same,SPOT peptide array binding signal intensity,ScNbp2,702
same,SPOT peptide array binding signal intensity,ScPex13,65.5
same,SPOT peptide array binding signal intensity,ScRvs167,80.7
same,SPOT peptide array binding signal intensity,ScSho1,2880
same,SPOT peptide array binding signal intensity,ScSla1-D1-D2,333
same,SPOT peptide array binding signal intensity,ScSla1-D3,122
same,SPOT peptide array binding signal intensity,SpAbp1-D1,68
same,SPOT peptide array binding signal intensity,SpBbc1,55
same,SPOT peptide array binding signal intensity,SpBzz1-D1,537
same,SPOT peptide array binding signal intensity,SpBzz1-D2,5
same,SPOT peptide array binding signal intensity,SpCyk3,55
same,SPOT peptide array binding signal intensity,SpHof1,183
same,SPOT peptide array binding signal intensity,SpHof1-2,78.2
same,SPOT peptide array binding signal intensity,SpHof1-3,760
same,SPOT peptide array binding signal intensity,SpHse1,664
same,SPOT peptide array binding signal intensity,SpLsb1,35.5
same,SPOT peptide array binding signal intensity,SpLsb4,100
same,SPOT peptide array binding signal intensity,SpMyo1,20.5
same,SPOT peptide array binding signal intensity,SpNbp2,1390
same,SPOT peptide array binding signal intensity,SpPex13,239
same,SPOT peptide array binding signal intensity,SpRvs167,39.2
same,SPOT peptide array binding signal intensity,SpSla1-D1-D2,6
same,SPOT peptide array binding signal intensity,SpSla1-D3,51.5
